# Source: PubChem BioAssay
# A selection: hits, their analogues and other compounds. The true share with any hit is near 1.1%.
# SRC2 inh – human SRC2 (NCOA2) inhibition. AID 651957. HEK293 GAL4-SRC2 luciferase reporter, luminescence. inhibition, % at 9 µM. Q15596. 370,000 compounds, 0.17% hits;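 active = inhibition above the mean inhibition of all tested compounds plus 3 SD, set per campaign, cut at about 52% in these data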;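 also: 0% = DMSO treated cells and 100% = cells given Gossypol at 36 µM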
# NCOA1 inh – human NCOA1 inhibition; Q15788; HEK293 GAL4-SRC1 luciferase reporter, luminescence; inhibition, % at 3.6 µM; 360,000 compounds, 0.12% hits;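 active = inhibition above the campaign mean plus 3 SD, with each screening campaign given its own cutoff, cut at about 60% in these data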;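 also: 0% = DMSO treated cells and 100% = gossypol at 36 µM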
# SRC3 inh – inhibitors of human steroid receptor coactivator 3 (SRC3); 360,000 compounds, 0.17% hits; AID 588352; Q9Y6Q9; HEK293 GAL4-SRC3 luciferase reporter, luminescence; inhibition, % at 3.6 µM;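 active = inhibition above a per-campaign cutoff, the mean of all compounds plus 3 SD, cut at about 60% in these data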;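 also: 0% = DMSO-treated cells and 100% = gossypol-treated cells at 36 µM; higher means less SRC3-driven luciferase light from the GAL4 reporter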
# GalR3 antagonist – human GalR3 antagonism; HEK293 GalR3-CNG cAMP membrane potential fluorescence; galR3 body fused to GalR1 C-terminus; O60755; inhibition, % at 3 µM; 360,000 compounds, 0.44% hits;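 active = inhibition above the screen-wide average plus 3 SD, cut at about 13% in these data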;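 also: forskolin and galanin both at EC90 stimulate the cells; cAMP rise reported by CNG channel membrane potential dye signal; 0% = forskolin plus galanin with DMSO and 100% = forskolin alone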
# NR5A2 inv ag – suppresses constitutive activity of human LRH-1 | O00482 | HEK293T StAR-luciferase reporter, LRH-1 transfected, 24 h | inhibition, % at 3.6 µM | 360,000 compounds, 0.13% hits | AID 602396;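 active = inhibition above the mean inhibition of all tested compounds plus 3 SD, cut at about 73% in these data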;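 also: 0% = DMSO wells and 100% = reporter-only cells lacking LRH-1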
# Target sequence (O00482 whole entry, looked up): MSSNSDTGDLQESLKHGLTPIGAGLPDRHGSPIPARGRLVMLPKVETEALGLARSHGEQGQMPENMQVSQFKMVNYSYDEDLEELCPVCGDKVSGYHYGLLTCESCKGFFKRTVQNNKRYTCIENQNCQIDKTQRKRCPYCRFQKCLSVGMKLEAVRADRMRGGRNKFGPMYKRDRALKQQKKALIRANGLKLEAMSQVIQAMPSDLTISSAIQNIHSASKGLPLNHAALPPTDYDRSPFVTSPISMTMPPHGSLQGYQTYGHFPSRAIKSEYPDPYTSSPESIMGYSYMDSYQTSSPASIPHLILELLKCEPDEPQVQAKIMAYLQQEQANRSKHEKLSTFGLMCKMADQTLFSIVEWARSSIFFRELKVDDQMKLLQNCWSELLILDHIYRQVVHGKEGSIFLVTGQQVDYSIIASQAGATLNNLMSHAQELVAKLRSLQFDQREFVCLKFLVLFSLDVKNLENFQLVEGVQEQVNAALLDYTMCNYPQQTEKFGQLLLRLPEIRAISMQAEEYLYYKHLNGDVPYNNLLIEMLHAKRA
# NR2F2 inh – inhibitors of human COUP-TFII (NR2F2); P24468; HEK293T NGFI-A luciferase reporter, luminescence; inhibition, % at 8.6 µM; 370,000 compounds, 0.7% hits;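 active = inhibition above a per-plate cutoff, mean inhibition of test wells between control levels plus 3 SD, cut at about 38% in these data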;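 also: cells cotransfected with COUP-TFII expression vector driving the NGFI-A reporter; 0% = median of COUP-TF2 test wells and 100% = reporter-only cells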
# GalR3 antag conf – GalR3 (human) antagonism, confirmation; AID 652245; inhibition, % at 3 µM; 1,600 compounds, 59% hits; shares compounds with GalR3 antagonist; HEK293 GalR3 CNG cAMP biosensor, membrane potential fluorescence; galR3 fused to GalR1 carboxy tail; challenged with forskolin and galanin at EC90;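 active = inhibition above the primary screen's cutoff, the mean inhibition of all screened compounds plus 3 SD, cut at about 13% in these data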;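 also: 0% = forskolin plus galanin and 100% = forskolin alone with DMSO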
# HEK-CNG parental – acts as nonspecific agonist in parental HEK-CNG cells | shares compounds with GalR3 antagonist | HEK293-CNG parental cells, cAMP membrane potential fluorescence; normalised: DMSO wells 0%, forskolin wells 100% | activation, % at 3 µM | 1,600 compounds, 10% hits | AID 652268; in the data active = activation above about 1.3%
# VP16 Luc counter – inhibits VP16 reporter, flagging COUP-TFII antagonist hits; 2,500 compounds, 25% hits; inhibition, % at 8.5 µM; shares compounds with NR2F2 inh; AID 687007; HEK293 Gal4-VP16 luciferase reporter, luminescence; in the data active = inhibition above about 13%
# NR2F2 inh conf – COUP-TFII (NR2F2) inhibition, confirmation assay | shares compounds with NR2F2 inh | HEK293 NGFI-A luciferase reporter, luminescence | inhibition, % at 8.5 µM | 2,500 compounds, 45% hits;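 active = mean inhibition over three repeats above a set limit taken from the earlier primary screen, cut at about 38% in these data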;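 also: 100% = cells given the luciferase reporter alone without the COUP-TF2 vector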
# * = called active by the depositor; . = not tested or not shown.
SMILES,SRC2 inh,NCOA1 inh,SRC3 inh,GalR3 antagonist,NR5A2 inv ag,NR2F2 inh,GalR3 antag conf,HEK-CNG parental,VP16 Luc counter,NR2F2 inh conf
O=S(=O)(c1ccccc1)N1CCC(O)(CSc2ccc(Cl)cc2)CC1,28,-14,32,93*,19,54*,108*,-1,5,37
CC(C)N1C/C(=C/c2cccnc2)C(=O)/C(=C/c2cccnc2)C1,-22,6,48,-1,-5,-18,.,.,.,.
Cc1ccc(CCNc2ncnc(Cl)c2N)cc1,-9,-27,-23,104*,-20,64*,104*,0,-69,49*
C=CCN1C(C(=O)OC)CN(Cc2cn(Cc3ccc(Cl)cc3)nn2)CCS1(=O)=O (stereo not drawn),6,.,.,.,.,5,.,.,.,.
O=C(CSc1nnnn1C1CC2CCC1C2)Nc1ccnc2ccccc12 (stereo not drawn),23,31,31,89*,49,72*,117*,1,2,70*
CCCC1CCC2(CC1)CCC2OC(=S)Nc1ccccc1Cl (stereo not drawn),.,.,.,.,.,-13,.,.,.,.
Cc1c(CCC(=O)NCCCCCC(=O)O)c(=O)oc2c(C)c3oc4c(c3cc12)CCCC4,10,-21,5,8,2,-2,.,.,.,.
O=C(COc1ccc(Br)cc1Br)NC1CCCC1,17,-53,-35,42*,-23,47*,73*,0,-123,-3
CCN1/C(=C/c2ccc3cc(C)ccc3[n+]2CC)Sc2ccccc21,-30,65*,55,38*,96*,86*,45*,12*,1,79*
Cc1c(C(C)C)c(=O)n(-c2ccc(S(=O)(=O)NCc3ccccc3)cc2)n1C,14,25,-5,91*,43,63*,102*,0,8,53*
O=C(CSc1ccccc1)NC1CCCCN(Cc2ccc(Cl)cc2)C1=O (stereo not drawn),-1,.,.,.,.,-1,.,.,.,.
O=C(NC1CCCCCCC1)c1cc(COc2ccc3ncccc3c2)on1,31,24,35,68*,42,62*,92*,1,2,63*
c1ccc2c(c1)nc(NCCN1CCOCC1)c1nncn12,-33,-3,4,.,-8,-65,8,0,.,.
CC(Oc1ccc(Cl)cc1Cl)c1ccnc2nc(N3CCOCC3)nn12 (stereo not drawn),9,2,-1,.,3,15,3,1,.,.
C=CCN1C[C@H](COC(=O)c2ccc(C)c(C)c2)Oc2cccc(F)c2S1(=O)=O,-6,.,.,-9,.,30,.,.,.,.
CCN1/C(=C\c2ccc3cc(C)ccc3[n+]2CC)Sc2cc(C)c(C)cc21,-28,20,36,59*,64,67*,74*,6.3*,8,53*
Brc1ccc(CN2CCCc3nc(-c4ccccc4)ccc32)cc1,-42,.,.,-5,.,13,.,.,.,.
CCCCCn1c(=O)[nH]c2cc(C(=O)N3CCN(Cc4ccc5c(c4)OCO5)CC3)ccc2c1=O,14,15,10,99*,44,58*,106*,-1,2,64*
O=C(C(=O)c1cc(Br)ccc1O)c1cc(Br)ccc1O,16,-2,17,87*,16,39*,44*,1,7,10
Cc1cc(C(=O)NC2CCCc3c2cnn3-c2ccc(C(C)(C)C)cc2)nn1C (stereo not drawn),12,2,32,97*,20,64*,106*,-1,3,71*
O=C1N(CCCO)CCC12CCC(c1ccccc1)CC2 (stereo not drawn),-7,.,.,.,.,1,.,.,.,.
O=C(Nc1ccc(Oc2ccccc2)cc1)c1csc(COCCO)n1,-8,-5,3,92*,25,43*,113*,-1,-26,27
Cc1ccc2nc(N3C(=O)C(O)=C(C(=O)c4ccco4)C3c3ccc(O)cc3)sc2c1 (stereo not drawn),-5,-52,-24,7,-56,-30,.,.,.,.
COC(=O)C1=C(C)N(Cc2ccccc2C(F)(F)F)C(=NCc2ccc(C(F)(F)F)cc2)NC1c1cccc(Cl)c1 (stereo not drawn),15,.,.,-7,.,24,.,.,.,.
CCN1/C(=C/c2ccc3cc(C)ccc3[n+]2CC)Sc2ccc3sccc3c21,.,31,39,.,14,.,.,.,.,.
SMILES,SRC2 inh,NCOA1 inh,SRC3 inh,GalR3 antagonist,NR5A2 inv ag,NR2F2 inh,GalR3 antag conf,HEK-CNG parental,VP16 Luc counter,NR2F2 inh conf
CCOC(=O)[C@]12CCCC3=C1N(CCC3)C(=O)[C@@H](CC(=O)NCCCN1CCCC1=O)C2,-6,.,.,.,.,6,.,.,.,.
O=C(Nc1ccncc1)c1ccc(Cl)c(S(=O)(=O)N2CCc3ccccc32)c1,18,27,28,40*,40,73*,61*,0,2,60*
CN1CC(=O)N(CC(=O)Nc2ccc3c(c2)CCC3)C1=O,1,-2,-2,24*,12,-18,4,0,.,.
Clc1ccc(OCCN2CCN(c3ncnc4sccc34)CC2)cc1,20,25,36,93*,54,70*,107*,0,1,64*
CCOCCCNC(=S)N1CCN(c2nc(-c3ccc(F)cc3)cs2)CC1,23,14,3,37*,5,59*,88*,-1,-6,42*
COc1cccc(OCCn2cc(C(C)=O)c3ccccc32)c1,25,26,26,27*,14,49*,21*,0,4,43*
C=CCNC(=S)N/N=C/c1ccc(N(CC)Cc2ccccc2)cc1,6,6,3,-4,42,15,.,.,.,.
COc1cc2c(cc1OC)C(c1c(-c3c(Cl)cccc3Cl)noc1C)=NCC2,-12,11,-13,-3,-8,14,.,.,.,.
COC(=O)[C@]12C[C@H](CC(=O)N3CCCCC3)C(=O)N(CCC3=CCCCC3)C1=C[C@H](C1CCCC1)O[C@@H]2C,-7,.,.,.,.,-10,.,.,.,.
O=C(N/N=C/c1c(O)ccc2ccccc12)c1ccc(Br)o1,8,-3,39,-3,0,-21,.,.,.,.
